# Assay results: PubChem BioAssay (NCATS)
# Several values for one entry are separate records, joined by “and”; a condition that tells them apart may be missing. Equal entries are not always repeated. Inconclusive results are not listed. A call without a number means that no potency is given here. Some compounds were tested as several samples or in several runs, with calls that do not always agree. Activity calls are given as the source filed them. Unless noted, calls follow the shape of the dose curve; as a rule, active = well fitted curve in the direction sought with a large enough effect; inconclusive = small, poorly fitted or top-dose-only effect, or another doubt; inactive = no such curve, though single readings can be large; an effect the other way counts as inactive or inconclusive.
# How the values were obtained:
# [1] = tested on: HIV-1 nucleocapsid protein NCp7 (binding to TG oligonucleotide); test: HIV Nucleocapsid (AID 346; call rule not given here;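 also: potency is read from the fitted curve at half-maximal effect; potency is for inhibitors that block NC binding and lower polarization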); conditions: HIV-1 NC / fluorescein-TGTGTGTG probe, fluorescence polarization
# Outline: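 Fluorescence polarization readout: labelled TG4xF oligo (10 nM) with 100 nM nucleocapsid protein, high-salt (250mM NaCl) Hepes pH 7.5 buffer containing zinc and fresh reducing agents. Compounds added by pin tool; incubation 1 hr, room temperature.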
# [2] = target: Lysosomal acid glucosylceramidase (Homo sapiens) (UniProt P04062); test: Glucocerebrosidase-p2 (AID 348; in the data active = potency below about 10 µM; also: potency is read from the fitted curve at half-maximal effect); conditions: purified GBA, blue fluorogenic substrate, 40 min
# Outline: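 Compounds titrated from 0.6 nM upwards against 0.2 nM enzyme in pH 5.9 citric acid/KH2PO4, taurocholate, tween-20; blue fluorogenic substrate 80 uM, 40 min room temperature, stopped and read Ex 365/Em 440 for AC50.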
# [3] = AP1 Signaling Pathway (AID 357; active = well fitted curve in either direction with a large enough effect, not every such curve was filed as active;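 also: ME-180 reporter cells stimulated with EGF at its EC50 level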); conditions: ME-180 AP-1-bla reporter, EGF-induced, beta-lactamase ratio, 5 h; series mostly up to 17.2 µM
# Outline: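 Titration-series screen for positive or negative modulators of EC50 EGF-induced signaling in ME-180 cells carrying an AP-1-driven beta-lactamase reporter. After 5 hours at 37 degrees Celsius, CCF4 460nm/530nm emission ratio gave %Activity; AC50 values derived.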
# [4] = target: Cytochrome P450 1A2 (Homo sapiens) (UniProt P05177); test: p450-cyp1a2 (AID 410; calls by dose curve); conditions: recombinant CYP1A2, luciferin-ME demethylation, luminescence; series mostly up to 25.6 µM
# Outline: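 Human CYP1A2 (20nM) demethylated Luciferin-ME at its Km (100uM) in 100mM KPO4. After 10 min compound preincubation, NADPH regeneration ran the reaction 60 min at room temperature. Luciferin was read by luminescence, normalized to 57 uM furafylline.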
# [5] = NFAT Signaling Pathway (AID 444; active = well fitted curve in either direction with a large enough effect, not every such curve was filed as active;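 also: carbachol stimulus at about its EC50 of 1 µM final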); conditions: Jurkat NFAT-bla M1, carbachol, beta-lactamase ratio, 5 h; at 7.69 µM (top of the series)
# Outline: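 Read-out: CCF4 FRET ratio (460 nm/530 nm) after 1 h RT dye loading, used for %activity and AC50 from titration series. Cells: Jurkat NFAT-β-lactamase/M1 line, treated with compound plus 1 uM carbachol for 5 h, 37 °C.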
# [6] = Stat Signaling Pathway (AID 446; active = well fitted curve in either direction with a large enough effect, not every such curve was filed as active;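 also: ME-180 cervical cancer cells given 40 pM IL-6 alongside compound; SIE-controlled beta-lactamase reporter measured as 460/530 nm FRET emission ratio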); conditions: ME-180 SIE beta-lactamase reporter, IL-6 stimulated, 5 h; series mostly up to 17.2 µM
# Outline: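 Reporter line: ME-180 cervical carcinoma, SIE-beta-lactamase. Treatment: compound with 40 pM IL-6, 5 hrs, 37 C, in low-serum OPTI-MEM with 10 mM HEPES pH 7.3. Detection: 460/530 nm fluorescence.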
# [7] = target: Glucocorticoid receptor (Homo sapiens) (UniProt P04150); test: GR-EFC Redistribution (AID 451; calls by dose curve; also: potency is read from the fitted curve at half-maximal effect); conditions: CHO-K1 GR-EFC translocation, beta-gal luminescence, 2 h
# Outline: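 Translocation of GR-ED fusion to nuclear EA restores b-gal, read by luminescence after 1 h room-temperature detection. Engineered CHO-K1 biosensor cells, 1,000/well, exposed 2 h at 37 C to titrations up to 46 uM final.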
# [8] = target: Mitogen-activated protein kinase 10 (Mus musculus) (UniProt Q61831); test: JNK3 AlphaScreen Assay (AID 530; active = well fitted curve in either direction with a large enough effect, not every such curve was filed as active;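 also: kinase came from lysate of stimulated human HepG2 cells; signal reports phosphorylation of biotinylated GST-cJun 1-79 at Ser73 with 10 µM ATP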); conditions: JNK3 lysate, c-Jun phosphorylation; series mostly up to 57.1 µM
# Outline: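 Room-temperature AlphaScreen kinase assay; pre-activated HepG2 lysate as JNK3 source, biotin-GST-cJun(1-79) substrate, 10 uM ATP, compound 15 min preincubation.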
# [9] = target: 3',5'-cyclic-AMP phosphodiesterase 4B (Homo sapiens) (UniProt Q07343); test: qHTS Assay for Inhibitors of PDE-IV (AID 607; active = well fitted activation curve with a large enough effect in the main read-out, with a control signal flat, not every such curve was filed as active); conditions: HEK293 ACTOne CNG channel cells, membrane potential fluorescence; series mostly up to 22.9 µM
# Outline: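 Cell-based read-out of cAMP via a modified cyclic nucleotide-gated channel and membrane potential dye (535/590 nm) in HEK293 cells expressing PDE4 endogenously. Compounds tested up to 22.9 uM final; 100 uM RO 20-1724 reference.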
# [10] = qHTS Assay for Lipid Storage Modulators (AID 1519; calls by dose curve; also: potency is read from the fitted curve at half-maximal effect); conditions: Drosophila S3 cells, BODIPY lipid droplet/cell ratio, laser cytometry, cells loaded with oleic acid; for activity change, negative = inhibition: at 57.5 µM (top of the series)
# Outline: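 Cells seeded at 5,000 per well were treated with compounds over a concentration series and loaded with oleic acid (400 uM, as added). Lipid droplet fluorescence (488 nm excitation, 500-530 nm channel) was read by laser-scanning cytometry and normalized to 20 uM Triacsin C.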
# [11] = target: Cytochrome P450 3A4 (Homo sapiens) (UniProt P08684); test: qHTS Assay for Activators of Cytochrome P450 3A4 (AID 885); conditions: recombinant CYP3A4, Luciferin-PPXE luminescence, 60 min; series mostly up to 57.1 µM; also: nearly all actives have a fitted effect of over 65% in size; also: potency is read from the fitted curve at half-maximal effect
# Outline: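 Signal was normalized against complete inhibition by 57 uM ketoconazole. The reaction used 20nM CYP3A4 with 25uM Luciferin-PPXE, 10-min compound preincubation and a 60-min NADPH-supported step at RT.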
# [12] = Confirmation and Secondary Assay for Modulators of Hemoglobin Beta Chain Splicing at IVS2 705 locus (AID 930); conditions: HeLa EGFP-705 splicing reporter, GFP fluorescence, 48 h; series mostly up to 46.1 µM;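 also: HeLa cells stably expressing the EGFP-705 splicing reporter; GFP fluorescence per well restored by corrected splicing of the IVS2-705 intron in EGFP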
# Outline: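 Per-well GFP, captured at 1 x 8 µm resolution with 488 nm excitation, served as the read-out for HeLa EGFP-705 cells incubated 2 days with test compound versus DMSO.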
# [13] = qHTS Assay for Identification of Small Molecule Inducers of Hypoxia Response (AID 2120; active = well fitted curve in the direction sought with a large enough effect in the signal ratio, with a control signal flat, not every such curve was filed as active; the % refers to the signal ratio); conditions: hypoxia response reporter cells, beta-lactamase ratio readout; series mostly up to 104 µM
# Outline: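 HRE-beta-lactamase reporter in CellSensor HRE-bla ME-180 cells, 2500 cells/well in Opti-MEM with 0.5% dialyzed FBS; compounds tested as titration series, 17 h at 37 degrees C. CCF4 substrate 2.5 h at room temperature; AC50 from 460/530 nm ratio.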
# [14] = target: Ubiquitin carboxyl-terminal hydrolase 1 (Homo sapiens) (UniProt O94782); test: Inhibitors of USP1/UAF1: Pilot qHTS (AID 504865); conditions: purified USP1/UAF1, Ub-rhodamine cleavage fluorescence; series mostly up to 114 µM;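 also: rhodamine fluorescence freed from ubiquitin-rhodamine substrate followed over time; top concentration of the series differs between compounds; nearly all actives have a fitted effect of over 35% in size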
# Outline: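 1nM USP1/UAF1 + cpd, 15 min RT; start w/ Ub-Rho 150nM final; kinetic FL 480/540 nm, 6 reads q60 s. Buffer 50mM HEPES pH 7.8, 0.5mM EDTA, 1mM TCEP, 0.01% Tween-20, 0.1 mg/ml BSA.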
# [15] = target: Voltage-gated inwardly rectifying potassium channel KCNH2 (Homo sapiens) (UniProt Q12809); test: qHTS Assay for Small Molecule Inhibitors of the Human hERG Channel Activity (AID 588834); conditions: U2OS BacMam hERG, FluxOR thallium flux fluorescence; series mostly up to 92.2 µM;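 also: lower thallium flux fluorescence means stronger hERG block; nearly all actives have a fitted effect of over 50% in size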; also: potency is read from the fitted curve at half-maximal effect; as to activity change, negative = inhibition: top concentration of the series differs between compounds
# Outline: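 Concentration-response qHTS measuring drop in thallium-sensitive dye signal. U2OS cells carrying BacMam hERG; compound exposure ~10 min, then stimulation buffer and 2 min read at 1 sec intervals.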
# [16] = Confirmation and Secondary Assay for Modulators of Hemoglobin Beta Chain Splicing at IVS2 654 locus (AID 910); conditions: HeLa EGFP-654 splicing reporter, GFP fluorescence, 48 h; series mostly up to 46.1 µM;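 also: HeLa cells stably carrying EGFP split by mutant beta-globin IVS2-654 intron; per-well total GFP intensity by laser scanning cytometry after 2-day treatment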
# Outline: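 Readout: per-well total peak green fluorescence (488 nm ex, 500–520 nm em) from objects 5–250 µm, reflecting correct splicing of an EGFP-654 reporter. Compounds were applied for 2 days at 37 °C to overnight-plated HeLa EGFP-654 cells; controls were DMSO and 500 nM IVS2-654 PNA.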
# [17] = target: Cytochrome P450 3A4 (Homo sapiens) (UniProt P08684); test: qHTS Assay for Inhibitors and Substrates of Cytochrome P450 3A4 (AID 884); conditions: recombinant CYP3A4, Luciferin-PPXE luminescence; series mostly up to 57.1 µM; also: nearly all actives have a fitted effect of over 50% in size; also: potency is read from the fitted curve at half-maximal effect
# Outline: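 20 nM human CYP3A4 with 25 uM Luciferin-PPXE (at KM) in 200 mM KPO4, preincubated 10 min with compound; NADPH regeneration started a 60 min RT reaction. Luciferin detected by luminescence, normalized to 57 uM ketoconazole as full inhibition.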
# [18] = target: Cytochrome P450 2D6 (Homo sapiens) (UniProt P10635); test: qHTS Assay for Inhibitors and Substrates of Cytochrome P450 2D6 (AID 891); conditions: recombinant CYP2D6, luciferin-ME EGE luminescence; series mostly up to 57.1 µM; also: potency is read from the fitted curve at half-maximal effect; nearly all actives have a fitted effect of over 60% in size
# Outline: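 Human CYP2D6 (5 nM) with 30 uM Luciferin-ME EGE (at Km) in 100 mM KPO4, compound preincubated 10 min, then NADPH regeneration system for 60 min at room temperature. Luciferin read by luminescence; normalized to 1.43 uM quinidine.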
# [19] = measured here: cell count channel max response
# [20] = measured here: lipid channel max response
# Chain of Ubiquitin carboxyl-terminal hydrolase 1 (Homo sapiens) (O94782 whole entry, looked up): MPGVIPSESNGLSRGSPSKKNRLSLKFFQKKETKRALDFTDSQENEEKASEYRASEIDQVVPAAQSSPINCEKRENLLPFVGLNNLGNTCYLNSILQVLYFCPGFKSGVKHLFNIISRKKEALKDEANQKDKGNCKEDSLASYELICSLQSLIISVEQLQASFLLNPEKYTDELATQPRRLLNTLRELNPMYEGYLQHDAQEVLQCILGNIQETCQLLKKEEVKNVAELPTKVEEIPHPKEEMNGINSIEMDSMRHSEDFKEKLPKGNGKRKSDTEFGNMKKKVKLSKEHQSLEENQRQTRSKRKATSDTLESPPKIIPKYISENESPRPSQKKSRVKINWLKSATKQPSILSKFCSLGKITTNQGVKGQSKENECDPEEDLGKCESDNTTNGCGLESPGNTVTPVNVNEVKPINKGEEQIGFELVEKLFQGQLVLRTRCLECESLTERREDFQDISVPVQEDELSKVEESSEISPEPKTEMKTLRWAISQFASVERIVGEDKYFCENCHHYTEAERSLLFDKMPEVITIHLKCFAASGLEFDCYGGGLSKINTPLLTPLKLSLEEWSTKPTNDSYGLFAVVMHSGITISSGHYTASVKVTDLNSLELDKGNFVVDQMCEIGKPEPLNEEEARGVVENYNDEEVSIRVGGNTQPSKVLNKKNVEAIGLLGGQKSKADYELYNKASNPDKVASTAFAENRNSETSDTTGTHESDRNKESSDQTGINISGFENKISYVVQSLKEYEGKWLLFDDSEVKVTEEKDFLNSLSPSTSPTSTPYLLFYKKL
# Chain of Glucocorticoid receptor (Homo sapiens) (P04150 whole entry, looked up, the tested form may be a part): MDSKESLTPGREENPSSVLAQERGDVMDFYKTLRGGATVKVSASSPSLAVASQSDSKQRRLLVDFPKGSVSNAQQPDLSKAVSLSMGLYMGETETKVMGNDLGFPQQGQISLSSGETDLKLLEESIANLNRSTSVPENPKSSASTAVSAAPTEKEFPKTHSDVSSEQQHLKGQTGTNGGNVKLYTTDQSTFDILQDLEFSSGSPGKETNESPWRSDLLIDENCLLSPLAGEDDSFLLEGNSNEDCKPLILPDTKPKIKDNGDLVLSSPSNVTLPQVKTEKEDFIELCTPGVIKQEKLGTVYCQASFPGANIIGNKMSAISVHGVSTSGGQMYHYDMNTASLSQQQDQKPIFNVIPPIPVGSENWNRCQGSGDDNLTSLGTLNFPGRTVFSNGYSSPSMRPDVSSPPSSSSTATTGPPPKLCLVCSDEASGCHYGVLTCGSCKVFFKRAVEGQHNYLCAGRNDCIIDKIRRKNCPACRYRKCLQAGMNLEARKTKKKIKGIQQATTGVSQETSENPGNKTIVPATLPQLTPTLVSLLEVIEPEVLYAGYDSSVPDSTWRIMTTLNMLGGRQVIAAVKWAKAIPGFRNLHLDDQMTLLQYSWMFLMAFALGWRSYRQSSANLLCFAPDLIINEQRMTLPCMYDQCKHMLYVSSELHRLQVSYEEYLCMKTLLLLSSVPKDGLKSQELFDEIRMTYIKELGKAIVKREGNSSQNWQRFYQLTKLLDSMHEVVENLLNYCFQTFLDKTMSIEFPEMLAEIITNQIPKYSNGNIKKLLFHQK
# Chain of Lysosomal acid glucosylceramidase (Homo sapiens) (P04062 whole entry, looked up): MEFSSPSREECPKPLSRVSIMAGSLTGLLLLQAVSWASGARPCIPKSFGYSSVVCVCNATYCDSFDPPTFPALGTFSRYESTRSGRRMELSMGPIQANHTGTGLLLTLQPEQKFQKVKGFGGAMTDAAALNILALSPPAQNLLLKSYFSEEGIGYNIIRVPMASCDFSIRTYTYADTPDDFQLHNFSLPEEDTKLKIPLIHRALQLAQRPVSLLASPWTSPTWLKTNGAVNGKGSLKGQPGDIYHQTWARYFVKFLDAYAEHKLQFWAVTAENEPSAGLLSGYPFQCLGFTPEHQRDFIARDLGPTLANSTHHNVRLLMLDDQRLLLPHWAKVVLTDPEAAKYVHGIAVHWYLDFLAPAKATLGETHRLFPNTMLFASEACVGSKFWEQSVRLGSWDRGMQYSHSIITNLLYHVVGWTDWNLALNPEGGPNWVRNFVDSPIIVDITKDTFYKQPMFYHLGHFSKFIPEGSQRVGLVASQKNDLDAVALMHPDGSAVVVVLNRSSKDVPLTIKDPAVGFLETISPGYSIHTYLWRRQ
# Chain of 3',5'-cyclic-AMP phosphodiesterase 4B (Homo sapiens) (Q07343 whole entry, looked up): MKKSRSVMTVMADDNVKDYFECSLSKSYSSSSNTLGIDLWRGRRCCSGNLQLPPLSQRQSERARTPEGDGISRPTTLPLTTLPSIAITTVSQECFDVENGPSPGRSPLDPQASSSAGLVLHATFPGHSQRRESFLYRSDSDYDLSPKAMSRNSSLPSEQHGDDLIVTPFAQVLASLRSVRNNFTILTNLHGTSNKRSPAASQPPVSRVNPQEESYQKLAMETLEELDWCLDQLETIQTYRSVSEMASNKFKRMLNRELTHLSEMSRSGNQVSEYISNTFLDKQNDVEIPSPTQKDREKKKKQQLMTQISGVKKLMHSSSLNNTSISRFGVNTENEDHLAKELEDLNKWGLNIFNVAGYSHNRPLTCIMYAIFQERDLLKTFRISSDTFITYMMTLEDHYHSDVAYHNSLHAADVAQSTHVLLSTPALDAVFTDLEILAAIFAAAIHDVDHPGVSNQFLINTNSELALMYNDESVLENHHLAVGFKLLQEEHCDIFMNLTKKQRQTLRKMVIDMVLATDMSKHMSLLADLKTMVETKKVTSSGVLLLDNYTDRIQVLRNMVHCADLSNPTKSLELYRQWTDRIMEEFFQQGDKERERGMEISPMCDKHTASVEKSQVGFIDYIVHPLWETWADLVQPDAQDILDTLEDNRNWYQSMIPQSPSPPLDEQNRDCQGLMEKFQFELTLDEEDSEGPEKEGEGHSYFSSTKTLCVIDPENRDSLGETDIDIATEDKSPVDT
# Chain of Cytochrome P450 3A4 (Homo sapiens) (P08684 whole entry, looked up): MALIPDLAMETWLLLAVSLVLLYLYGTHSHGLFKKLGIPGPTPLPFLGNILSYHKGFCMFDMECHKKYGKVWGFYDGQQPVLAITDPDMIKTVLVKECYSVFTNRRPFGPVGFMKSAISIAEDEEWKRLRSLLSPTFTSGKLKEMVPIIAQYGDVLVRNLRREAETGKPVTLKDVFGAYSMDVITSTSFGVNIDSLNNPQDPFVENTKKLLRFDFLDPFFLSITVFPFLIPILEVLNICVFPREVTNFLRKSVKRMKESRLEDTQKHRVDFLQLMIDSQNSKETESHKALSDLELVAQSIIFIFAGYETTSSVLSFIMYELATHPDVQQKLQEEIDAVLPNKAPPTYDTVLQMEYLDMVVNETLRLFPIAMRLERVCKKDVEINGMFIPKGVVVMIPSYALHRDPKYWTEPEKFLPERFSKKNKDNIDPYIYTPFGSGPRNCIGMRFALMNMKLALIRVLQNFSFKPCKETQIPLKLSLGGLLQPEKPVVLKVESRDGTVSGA
# Chain of Voltage-gated inwardly rectifying potassium channel KCNH2 (Homo sapiens) (Q12809 whole entry, looked up): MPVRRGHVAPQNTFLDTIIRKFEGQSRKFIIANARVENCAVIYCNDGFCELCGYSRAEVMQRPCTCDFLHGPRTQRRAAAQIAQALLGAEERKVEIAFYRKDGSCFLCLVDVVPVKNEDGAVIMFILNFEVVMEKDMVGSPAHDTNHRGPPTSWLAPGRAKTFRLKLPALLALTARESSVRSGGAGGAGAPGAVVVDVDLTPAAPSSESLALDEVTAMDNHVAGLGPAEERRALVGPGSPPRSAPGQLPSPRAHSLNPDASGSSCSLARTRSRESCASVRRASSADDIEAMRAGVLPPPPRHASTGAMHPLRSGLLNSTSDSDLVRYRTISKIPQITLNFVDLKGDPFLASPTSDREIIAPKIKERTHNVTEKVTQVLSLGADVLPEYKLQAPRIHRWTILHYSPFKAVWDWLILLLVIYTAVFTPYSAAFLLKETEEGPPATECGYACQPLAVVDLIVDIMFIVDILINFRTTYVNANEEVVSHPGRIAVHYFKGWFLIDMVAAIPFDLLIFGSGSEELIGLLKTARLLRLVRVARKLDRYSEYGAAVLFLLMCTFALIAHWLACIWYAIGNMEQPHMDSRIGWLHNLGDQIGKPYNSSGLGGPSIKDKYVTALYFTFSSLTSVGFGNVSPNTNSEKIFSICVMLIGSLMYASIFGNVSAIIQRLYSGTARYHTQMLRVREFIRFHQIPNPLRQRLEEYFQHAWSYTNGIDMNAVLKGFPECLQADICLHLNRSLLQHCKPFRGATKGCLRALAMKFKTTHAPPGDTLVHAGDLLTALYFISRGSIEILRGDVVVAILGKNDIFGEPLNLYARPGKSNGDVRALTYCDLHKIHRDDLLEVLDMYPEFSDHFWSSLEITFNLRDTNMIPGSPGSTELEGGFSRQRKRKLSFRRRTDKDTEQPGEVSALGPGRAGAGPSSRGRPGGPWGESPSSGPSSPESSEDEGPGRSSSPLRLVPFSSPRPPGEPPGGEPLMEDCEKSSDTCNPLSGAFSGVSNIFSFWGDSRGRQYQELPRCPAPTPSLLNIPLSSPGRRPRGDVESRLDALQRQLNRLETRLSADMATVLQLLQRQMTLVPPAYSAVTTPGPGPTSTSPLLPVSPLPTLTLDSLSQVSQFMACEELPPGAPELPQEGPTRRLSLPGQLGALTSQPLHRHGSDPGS
# Chain of Cytochrome P450 1A2 (Homo sapiens) (P05177 whole entry, looked up): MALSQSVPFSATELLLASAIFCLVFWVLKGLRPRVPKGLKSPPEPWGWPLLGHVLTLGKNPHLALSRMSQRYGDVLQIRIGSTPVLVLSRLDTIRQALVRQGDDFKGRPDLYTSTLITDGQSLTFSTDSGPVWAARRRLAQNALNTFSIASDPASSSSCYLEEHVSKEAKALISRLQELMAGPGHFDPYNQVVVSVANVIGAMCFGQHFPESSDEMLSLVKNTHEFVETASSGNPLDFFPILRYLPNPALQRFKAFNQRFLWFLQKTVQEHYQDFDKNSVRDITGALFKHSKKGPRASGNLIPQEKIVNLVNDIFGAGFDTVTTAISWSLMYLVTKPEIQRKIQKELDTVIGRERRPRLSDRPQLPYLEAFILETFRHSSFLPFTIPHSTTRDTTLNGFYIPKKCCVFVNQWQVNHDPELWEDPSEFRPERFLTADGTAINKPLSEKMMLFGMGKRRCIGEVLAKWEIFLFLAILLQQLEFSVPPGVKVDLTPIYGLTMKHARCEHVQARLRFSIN
smiles,measurement,setting,value
CC(C)CN1CC2(CCN(C(=O)Oc3ccccc3)CC2)C1,Potency,[1],> 20 µM (inactive)
same,Potency,[2],> 11.4 µM (inactive)
same,outcome,[3],inactive
same,Potency,[4],inactive
same,"activity change, negative = inhibition",[5],-14.8% (inactive)
same,outcome,[6],inactive
same,Potency,[7],> 46 µM (inactive)
same,outcome,[8],inactive
same,Potency,[9],inactive
same,"activity change, negative = inhibition",[10],2.95% (inactive)
same,max response,[10]; [19],-4.14%
same,max response,[10]; [20],1.27%
C/C=C/c1ccc2c(c1)OCO2,Potency,[11],inactive
same,Potency,[12],inactive
same,"activity change, negative = inhibition",[10],7.07% (inactive)
same,max response,[10]; [19],10.4%
same,max response,[10]; [20],20.9%
same,outcome,[13],inactive
same,Potency,[14],inactive
same,Potency,[15],inactive
ClC1=C(Cl)C2(Cl)C3C4CC(C5OC45)C3C1(Cl)C2(Cl)Cl (stereo not drawn),outcome,[8],inactive
same,Potency,[16],inactive
same,"activity change, negative = inhibition",[10],3.37% (inactive)
same,max response,[10]; [19],8.98%
same,max response,[10]; [20],15.6%
same,outcome,[13],inactive
same,Potency,[15],35.5 µM (active)
ClC(Cl)=C(c1ccc(Cl)cc1)c1ccc(Cl)cc1,Potency,[17],inactive and 7.94 µM (active)
same,Potency,[11],inactive
same,Potency,[16],inactive
same,Potency,[12],inactive
same,"activity change, negative = inhibition",[10],9.37% (inactive)
same,max response,[10]; [19],14.6%
same,max response,[10]; [20],26.1%
same,outcome,[13],inactive
same,Potency,[14],inactive
Cc1noc(C)c1C(=O)N1CCC[C@@]2(CCN(CC(C)C)C2)C1,Potency,[1],> 20 µM (inactive)
same,Potency,[2],> 11.4 µM (inactive)
same,outcome,[3],inactive
same,"activity change, negative = inhibition",[5],12.5% (inactive)
same,Potency,[7],> 46 µM (inactive)
same,outcome,[8],inactive
same,Potency,[9],inactive
same,"activity change, negative = inhibition",[10],5.3% (inactive)
same,max response,[10]; [19],6.03%
same,max response,[10]; [20],15.4%
CC(C)CN1CC2(CCN(C(=O)c3ccncc3)CC2)C1,Potency,[1],> 20 µM (inactive)
same,Potency,[2],> 11.4 µM (inactive)
same,outcome,[3],inactive
same,Potency,[4],inactive
same,outcome,[6],inactive
same,Potency,[7],> 46 µM (inactive)
same,outcome,[8],inactive
same,Potency,[18],3.98 µM (active)
same,"activity change, negative = inhibition",[10],-1.63% (inactive)
same,max response,[10]; [19],11.7%
same,max response,[10]; [20],11.8%
C=CCc1ccc(OC)cc1,outcome,[8],inactive
same,Potency,[11],inactive
same,"activity change, negative = inhibition",[10],1.63% (inactive)
same,max response,[10]; [19],21.3%
same,max response,[10]; [20],23.9%
same,outcome,[13],inactive
same,Potency,[15],inactive
CCc1cccc(CC)c1N(COC)C(=O)CCl,Potency,[16],inactive
same,"activity change, negative = inhibition",[10],1.98% (inactive)
same,max response,[10]; [19],-0.808%
same,max response,[10]; [20],0.291%
same,outcome,[13],inactive
same,Potency,[14],inactive
same,Potency,[15],inactive
CCOCN(C(=O)CCl)c1c(C)cccc1CC,outcome,[8],inactive
same,Potency,[17],inactive
same,Potency,[11],15.8 µM (active)
same,Potency,[16],inactive
same,Potency,[12],inactive
same,"activity change, negative = inhibition",[10],0.371% (inactive)
same,max response,[10]; [19],-6.11%
same,max response,[10]; [20],-5.22%
same,outcome,[13],inactive
same,Potency,[14],inactive
same,Potency,[15],inactive
CCNc1nc(Cl)nc(NC(C)C)n1,outcome,[8],inactive
same,Potency,[17],inactive
same,Potency,[16],inactive
same,Potency,[12],inactive
same,"activity change, negative = inhibition",[10],7.77% (inactive)
same,max response,[10]; [19],2.72%
same,max response,[10]; [20],11.1%
same,outcome,[13],inactive
same,Potency,[14],inactive
same,Potency,[15],inactive
COP(=S)(OC)Oc1ccc([N+](=O)[O-])cc1,outcome,[8],inactive
same,Potency,[17],3.98 µM (active)
same,Potency,[11],inactive
same,Potency,[16],inactive
same,Potency,[12],inactive
same,Potency,[10],22.4 µM (active)
same,max response,[10]; [19],19.5%
same,max response,[10]; [20],-54.1%
same,outcome,[13],inactive
same,Potency,[15],inactive
CC(C)CN1CC[C@@]2(CCCN(C(=O)c3ccncc3)C2)C1,Potency,[1],> 20 µM (inactive)
same,Potency,[2],> 11.4 µM (inactive)
same,outcome,[3],inactive
same,"activity change, negative = inhibition",[5],-22.2% (inactive)
same,outcome,[6],inactive
same,Potency,[7],> 46 µM (inactive)
same,outcome,[8],inactive
same,Potency,[9],inactive
same,"activity change, negative = inhibition",[10],2.73% (inactive)
same,max response,[10]; [19],-1.41%
same,max response,[10]; [20],4.49%
